Mtb hypoxia rep – inhibitors of hypoxia-regulated fluorescent reporter in Mycobacterium tuberculosis | M. tuberculosis hypoxia-regulated fluorescent reporter, fluorescence | fluorescence inhibition, % (no concentration beside the values) | 300,000 compounds, 0.1% hits | AID 1159583; in the data active means fluorescence inhibition mostly above about 23%, no sharp cut-off; inactive means mostly below about 17%
FBA Mtb inh – inhibitors of M. tuberculosis fructose-bisphosphate aldolase; purified M. tuberculosis FBA, fluorescence read-out; inhibition, % at 1 µM; 360,000 compounds, 2.3% hits; in the data active means inhibition above about 27%;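 further: 0% = vehicle and 100% = reference inhibitor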
Target sequence (P9WQA3 whole entry, looked up): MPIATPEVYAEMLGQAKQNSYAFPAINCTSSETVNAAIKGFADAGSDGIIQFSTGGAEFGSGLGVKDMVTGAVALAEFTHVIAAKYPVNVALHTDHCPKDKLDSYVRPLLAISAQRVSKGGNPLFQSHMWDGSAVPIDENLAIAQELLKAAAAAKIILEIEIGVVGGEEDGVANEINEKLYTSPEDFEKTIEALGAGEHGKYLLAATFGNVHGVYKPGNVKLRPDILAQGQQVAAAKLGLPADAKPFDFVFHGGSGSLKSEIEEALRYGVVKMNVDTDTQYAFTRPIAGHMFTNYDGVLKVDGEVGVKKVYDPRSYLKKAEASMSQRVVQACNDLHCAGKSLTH
FadD28 FP inh – blocks FadD28 binding to the bisubstrate probe; 360,000 compounds, 0.22% hits; inhibition, % at 12.5 µM; fluorescence polarization; in the data active means inhibition above about 8.5%, passing the limit was not always enough
GDH-TPI counter – GDH-TPI coupled enzyme inhibition counter-screen; GDH-TPI coupled enzyme counterscreen, NADH absorbance; inhibition, % at 4.8 µM; 360,000 compounds, 1.2% hits; AID 588335; in the data active means inhibition above about 30%;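 further: 0% = DMSO wells and 100% = wells lacking the enzyme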
Mtb BioA inh – inhibitors of Mycobacterium tuberculosis BioA enzyme; purified M. tuberculosis BioA enzyme, plate reader; inhibition, % at 9.99 µM; 360,000 compounds, 0.096% hits; AID 602481; in the data active means inhibition above about 40%
* marks the source's active call; other numbers are inactive results; · = no result given; + = active, no number. Only some compounds are listed: those with a hit (about 2.9% of all), similar ones and a draw of the others.

SMILES	Mtb hypoxia rep	FBA Mtb inh	FadD28 FP inh	GDH-TPI counter	Mtb BioA inh
CCN(CC)c1ccc(/C=C2\C(=O)NC(=S)N(C)C2=O)o1	58.4*	-33.6	-3.2	-13.1	-4.2
COc1cc(/C=C2\SC(N)=NC2=O)ccc1OCC(=O)Nc1ccccc1C	56.8*	0.4	-1.7	23.8	3.1
Cc1cc2nc(-c3ccc[nH]c3=O)n(Cc3ccc(F)cc3)c2cc1C	3.0	198.4*	·	13.6	-0.4
CCOc1ccc(N=c2cc(-c3ccc(OC)cc3)oc3ccccc23)cc1	7.9	21.9	0.0	14.2	-1.4
COc1ccc(N=CC2=C(O)CC(C)(C)CC2=O)cc1	·	0.1	-2.7	41.6*	-0.2
COc1ccc(NC(=O)Nc2ccc3c(c2)C(=O)N([C@H](C)CO)C[C@@H](C)[C@@H](CN(C)C(=O)CCC(F)(F)F)OCCCC[C@H](C)O3)cc1	·	·	·	·	-0.8
COc1ccccc1-c1coc2c(CN3CCN(C)CC3)c(O)ccc2c1=O	-2.7	131.9*	-1.5	21.9	1.8
O=C(Nc1cccc(-c2cn3cccnc3n2)c1)c1cccs1	-1.6	170.2*	-0.6	12.4	-0.4
Cc1c(N/C=C/C(=O)C(F)(F)F)c(=O)n(-c2ccccc2)n1C	5.3	-0.4	-1.6	11.2	-0.4
COC(=O)c1c(C(=O)OC)c2c(-c3ccccc3)cc3cccc1n32	·	120.8*	-10.5	15.2	-0.4
CNc1cc(-c2cnn(CC(C)C)c2)ncn1	·	7.7	0.8	3.1	0.3
C/C=C/c1ccc2c(c1)O[C@H](CN(C)Cc1ccccn1)[C@H](C)CN([C@@H](C)CO)S2(=O)=O	·	·	·	·	-0.1
COc1cc(/C=N/NC(=O)c2cnn3c(C)cc(-c4ccccc4)nc23)ccc1O	·	-1.8	0.7	36.8*	1.9
O=c1nc(/C=C/c2ccc(Cl)cc2Cl)cc(C(F)(F)F)[nH]1	9.0	2.3	-1.0	41.4*	-1.8
Fc1ccc(-c2cc3nc(-c4ccccc4)cc(N4CCOCC4)n3n2)cc1	3.3	7.2	-1.4	6.5	-1.4
C/C(C=NNc1nc(N2CCOCC2)nc(N2CCOCC2)n1)=C/c1ccccc1	-5.0	·	·	·	·
CC(=O)Nc1ccc2c(c1)C(=O)c1ccccc1C2=O	-19.0	-3.3	-1.5	7.7	-1.7
Cc1cc(OCC(=O)N2CCC(C(=O)O)CC2)c2c(C)cc(=O)oc2c1	·	130.1*	-1.5	5.6	-0.9
CCc1sc(/C=C(/C#N)C(N)=S)cc1[N+](=O)[O-]	13.2	0.0	17.5*	-1.2	·
COC(=O)CNC(=O)c1ccc(=O)oc1	·	9.1	0.3	63.3*	5.5
CCOC(=O)c1sc2nc(CC(=O)OC)nc(N3CCN(c4ccccn4)CC3)c2c1C	9.7	1.9	-3.0	16.7	-0.6
CCCOc1ccc(-c2c(C(=O)NN=C(C)c3cccnc3)nnn2-c2nonc2N)cc1	12.2	·	·	·	·
CC1CCc2c(sc(NC(=O)c3ccc(-c4ccccc4[N+](=O)[O-])o3)c2C#N)C1 (stereo not drawn)	7.9	0.1	-2.2	10.2	-0.7
CSC1=NSC2=NC(=O)/C(=C/c3coc4ccc(O)cc4c3=O)C(=N)N12	·	13.4	11.9*	6.7	·
COC(=O)NN=C(C)c1ccc2ccccc2c1OC(F)F	-4.5	·	·	·	·
SMILES	Mtb hypoxia rep	FBA Mtb inh	FadD28 FP inh	GDH-TPI counter	Mtb BioA inh
COc1ccc(S(=O)(=O)NCCc2ccccn2)cc1	2.1	-1.4	-2.9	-8.5	-0.1
Cn1c(=O)c2[nH]c(-c3ccc(S(=O)(=O)O)cc3)nc2n(C)c1=O	4.5	·	-0.7	42.0*	2.7
CS(=O)(=O)C1=NN2C(=N)/C(=C\c3ccc(OC(=O)c4ccco4)cc3)C(=O)N=C2S1	10.9	5.3	-2.8	16.4	0.4
COc1cccc(/C=C(\C#N)c2nc3ccccc3[nH]2)c1OCC(=O)O	3.8	4.7	-1.3	35.0*	-0.4
CCOC(=O)CNc1c(-c2ccc(O)cc2)nc2ccc(Cl)cn12	11.7	4.7	0.1	16.2	2.0
Cc1ccc(-c2cc(-c3ccccc3)nc(N)c2C#N)o1	11.2	132.6*	-4.3	-2.1	-3.0
C[C@H](NC(=O)C[C@@H]1C[C@H]2c3cc(NC(=O)CC4CC4)ccc3O[C@H]2[C@H](CO)O1)c1ccccc1	·	·	·	·	1.4
CCC1NC(C(=O)O)Cc2c1[nH]c1ccccc21 (stereo not drawn)	·	47.2*	-1.1	10.8	0.9
CCOC(=O)C1CCN(c2ncnc3c2[nH]c2cccc(OC)c23)CC1	4.4	124.7*	-2.2	27.1	-2.1
COC(=O)C1=CN(Cc2ccccc2)C=C(C(=O)OC)C1c1ccc(O)c(OC)c1	4.2	2.9	0.2	4.4	1.6
Cc1nc(N)c(C#N)c(-c2cccnc2)c1-c1ccccc1	2.1	4.5	-0.7	8.8	1.2
COc1cccc(S(=O)(=O)N2C[C@@H](O)COC[C@@H]3O[C@@H](CC(=O)N4CCCCC4)CC[C@H]32)c1	·	·	·	·	-0.5
Cn1ncnc1SCc1cn2cccnc2n1	2.2	130.1*	-0.8	8.3	·
C[C@H]1CN([C@@H](C)CO)C(=O)Cc2cc(NS(=O)(=O)c3cn(C)cn3)ccc2O[C@H]1CN(C)Cc1ccc(C(F)(F)F)cc1	·	·	·	·	-0.7
C[C@H]1CN([C@@H](C)CO)C(=O)Cc2cc(NC(=O)C3CCCCC3)ccc2O[C@@H]1CN(C)S(=O)(=O)c1ccccc1	·	·	·	·	-0.2
Cc1sc2ncnc(N/N=C/c3ccc(O)cc3)c2c1C	·	1.3	-1.7	48.0*	1.8
CCCn1c(-c2ccc[nH]c2=O)nc2ccccc21	5.3	151.5*	-2.6	3.0	-0.2
N#Cc1cccc(-c2ccc3c(c2)[C@@H]2[C@@H](CCN2C(=O)c2ccncc2)[C@@H](CO)N3)c1	·	·	·	·	1.9
N#C/C(=C/C1=C(N2CCOCC2)C(=C/c2ccccc2)/CC1)C(=O)Nc1ccccc1F	10.5	0.1	9.9*	6.2	4.6
O=C(C[C@H]1CC[C@H](NC(=O)C2CCC2)[C@@H](CO)O1)NC1CCCCC1	·	·	·	·	-0.8
CC1CC(C)CN(C(=O)c2cc(-c3ccccn3)nc3ccccc23)C1 (stereo not drawn)	3.8	2.0	-1.3	9.6	·
CN(C)/C=C/C(=O)/C=C/c1ccc(Cl)cc1Cl	11.3	1.2	-1.6	22.4	·
CC1CN(C(C)CO)C(=O)c2cc(NC(=O)Cc3ccccc3)ccc2OC1CN(C)C(=O)Nc1ccc(C(F)(F)F)cc1 (stereo not drawn)	-2.3	·	·	·	·
Cc1csc(N/N=C/c2ccc(O)c([N+](=O)[O-])c2)n1	·	-5.2	9.3*	39.1*	-0.3
Cc1c(NC(=O)c2ccccc2N)cccc1C(=O)O	3.0	14.1	-4.6	-0.6	0.6
Cc1cc(-c2n[nH]c(=S)n2N=Cc2ccccc2[N+](=O)[O-])n[nH]1	0.4	·	·	·	·
Cn1c(CN2CCN(CCO)CC2)c(C#N)c2ccccc21	6.8	2.8	-0.5	30.6*	·
